Measurements reported in paper PMC7862700, “An all-to-all approach to the identification of sequence-specific readers for epigenetic DNA modifications on cytosine”.

What was measured:
Test in all cases: DAPPL (digital affinity profiling via proximity ligation, sequencing); 10 mM Tris-HCl pH 7.5, 50 mM NaCl, 1 mM DTT, 4% glycerol, room temperature, 30 min; GST-TFs on glutathione beads, 16-mer random dsDNA library, 0.1% formaldehyde crosslink after washing; high values mean tight binding
[1] = target: T1, FEV (Homo sapiens, UniProt Q99581 1-238); conditions: protein: recombinant; tags: N-terminal GST; dsDNA, one strand shown
T1 sequence: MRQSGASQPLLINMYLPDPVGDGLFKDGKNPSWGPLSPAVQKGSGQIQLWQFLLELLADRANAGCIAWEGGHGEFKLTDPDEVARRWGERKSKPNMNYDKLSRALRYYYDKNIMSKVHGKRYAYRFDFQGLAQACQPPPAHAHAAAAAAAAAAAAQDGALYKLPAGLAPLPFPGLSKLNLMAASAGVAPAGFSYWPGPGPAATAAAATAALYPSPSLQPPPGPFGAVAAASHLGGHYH
Outline: (§1)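 The binding signal reported is, for every hexamer, its read frequency for a factor over its read frequency for the tag-only sample. Reads came from pools of yeast-expressed, GST-fused human transcription factors on glutathione beads, barcoded with DNA and mixed with that sample, which were incubated with 200 nmole of a random double-stranded 16-mer DNA library in Tris/NaCl/DTT/glycerol buffer at room temperature for 30 min. After washing, the pools were crosslinked with 0.1% formaldehyde, proximity-ligated with BsaI/T4 ligase for 1 h at 37 °C, PCR-amplified and sequenced on an Illumina NextSeq500.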

[2] = target: ETV5 (Homo sapiens, UniProt P41161 1-510); conditions: protein: recombinant; tags: N-terminal GST; dsDNA, one strand shown
ETV5, sequence (P41161 whole entry): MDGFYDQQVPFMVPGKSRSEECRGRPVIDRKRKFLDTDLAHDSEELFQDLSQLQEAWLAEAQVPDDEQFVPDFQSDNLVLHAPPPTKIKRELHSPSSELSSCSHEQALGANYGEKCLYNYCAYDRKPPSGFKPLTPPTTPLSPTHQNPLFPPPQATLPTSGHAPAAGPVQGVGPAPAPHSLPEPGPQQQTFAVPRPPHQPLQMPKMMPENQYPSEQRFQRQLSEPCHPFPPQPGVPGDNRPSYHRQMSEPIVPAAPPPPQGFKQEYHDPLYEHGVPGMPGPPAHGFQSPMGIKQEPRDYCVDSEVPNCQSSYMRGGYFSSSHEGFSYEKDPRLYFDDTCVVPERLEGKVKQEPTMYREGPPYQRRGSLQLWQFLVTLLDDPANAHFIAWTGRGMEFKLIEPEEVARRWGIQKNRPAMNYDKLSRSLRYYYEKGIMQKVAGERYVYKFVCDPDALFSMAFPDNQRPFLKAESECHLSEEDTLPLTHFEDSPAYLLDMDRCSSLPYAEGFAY
Outline: as §1

[3] = target: HSF1 (Homo sapiens, UniProt Q00613 1-529); conditions: protein: recombinant; tags: N-terminal GST; chain copies: 3; dsDNA, one strand shown
HSF1, sequence (Q00613 whole entry): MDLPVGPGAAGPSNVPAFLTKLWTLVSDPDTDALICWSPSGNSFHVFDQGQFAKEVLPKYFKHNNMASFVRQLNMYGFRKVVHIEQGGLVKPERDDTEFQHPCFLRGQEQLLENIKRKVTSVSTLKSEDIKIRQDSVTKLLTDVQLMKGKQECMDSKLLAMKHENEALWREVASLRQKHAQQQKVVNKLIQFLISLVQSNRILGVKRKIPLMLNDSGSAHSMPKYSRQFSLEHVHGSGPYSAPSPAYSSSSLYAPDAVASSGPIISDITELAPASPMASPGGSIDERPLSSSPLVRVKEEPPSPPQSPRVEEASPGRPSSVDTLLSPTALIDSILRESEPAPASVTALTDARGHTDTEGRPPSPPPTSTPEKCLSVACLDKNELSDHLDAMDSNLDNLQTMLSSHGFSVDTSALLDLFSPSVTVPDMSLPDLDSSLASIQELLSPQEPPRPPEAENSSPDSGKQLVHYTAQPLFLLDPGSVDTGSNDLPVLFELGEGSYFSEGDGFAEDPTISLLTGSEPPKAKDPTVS
Outline: as §1

[4] = target: T2, SPIC (Homo sapiens, UniProt Q8N5J4 1-248); conditions: protein: recombinant; tags: N-terminal GST; dsDNA, one strand shown
T2 sequence: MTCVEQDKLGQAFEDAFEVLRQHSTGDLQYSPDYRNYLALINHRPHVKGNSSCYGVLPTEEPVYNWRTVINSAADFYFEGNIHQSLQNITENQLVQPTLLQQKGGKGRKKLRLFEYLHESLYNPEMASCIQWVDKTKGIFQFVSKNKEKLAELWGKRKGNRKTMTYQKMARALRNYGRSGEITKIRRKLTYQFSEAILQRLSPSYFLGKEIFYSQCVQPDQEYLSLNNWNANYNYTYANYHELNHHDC
Outline: as §1

[5] = target: ELF4 (Homo sapiens, UniProt Q99607 1-663); conditions: protein: recombinant; tags: N-terminal GST; dsDNA, one strand shown
ELF4, sequence (Q99607 whole entry): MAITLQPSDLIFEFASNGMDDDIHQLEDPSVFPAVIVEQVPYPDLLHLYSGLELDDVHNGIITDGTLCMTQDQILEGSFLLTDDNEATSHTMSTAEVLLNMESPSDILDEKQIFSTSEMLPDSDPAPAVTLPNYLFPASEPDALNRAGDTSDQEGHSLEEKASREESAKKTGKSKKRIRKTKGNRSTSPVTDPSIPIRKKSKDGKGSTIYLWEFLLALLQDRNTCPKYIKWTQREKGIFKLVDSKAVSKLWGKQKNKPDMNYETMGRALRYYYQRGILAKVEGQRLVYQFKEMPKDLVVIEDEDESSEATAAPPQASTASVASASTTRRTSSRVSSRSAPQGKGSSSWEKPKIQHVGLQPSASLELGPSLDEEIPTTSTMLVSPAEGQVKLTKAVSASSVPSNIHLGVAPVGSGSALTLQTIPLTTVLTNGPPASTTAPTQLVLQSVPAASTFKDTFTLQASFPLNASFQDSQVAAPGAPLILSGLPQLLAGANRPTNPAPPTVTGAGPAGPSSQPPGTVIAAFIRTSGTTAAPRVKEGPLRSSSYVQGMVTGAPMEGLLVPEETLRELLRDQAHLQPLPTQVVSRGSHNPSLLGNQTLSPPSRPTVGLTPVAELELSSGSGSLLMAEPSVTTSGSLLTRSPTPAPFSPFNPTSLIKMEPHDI
Outline: as §1

[6] = target: T3, ELK4 (Homo sapiens, UniProt P28324-2 1-405); conditions: protein: recombinant; tags: N-terminal GST; dsDNA, one strand shown
T3 sequence: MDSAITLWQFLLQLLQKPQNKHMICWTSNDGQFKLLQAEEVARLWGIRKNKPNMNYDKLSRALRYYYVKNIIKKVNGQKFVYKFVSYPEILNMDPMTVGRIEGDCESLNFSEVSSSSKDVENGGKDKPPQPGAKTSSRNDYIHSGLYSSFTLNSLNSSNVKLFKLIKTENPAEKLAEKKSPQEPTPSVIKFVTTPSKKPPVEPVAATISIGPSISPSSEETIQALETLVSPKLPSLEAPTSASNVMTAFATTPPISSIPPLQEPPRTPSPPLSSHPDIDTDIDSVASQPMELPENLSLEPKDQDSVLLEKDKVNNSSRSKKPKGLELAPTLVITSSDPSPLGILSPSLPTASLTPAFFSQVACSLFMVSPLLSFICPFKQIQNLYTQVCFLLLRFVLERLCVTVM
Outline: as §1

[7] = target: T4, ETV2 (Homo sapiens, UniProt O00321 1-342); conditions: protein: recombinant; tags: N-terminal GST; dsDNA, one strand shown
T4 sequence: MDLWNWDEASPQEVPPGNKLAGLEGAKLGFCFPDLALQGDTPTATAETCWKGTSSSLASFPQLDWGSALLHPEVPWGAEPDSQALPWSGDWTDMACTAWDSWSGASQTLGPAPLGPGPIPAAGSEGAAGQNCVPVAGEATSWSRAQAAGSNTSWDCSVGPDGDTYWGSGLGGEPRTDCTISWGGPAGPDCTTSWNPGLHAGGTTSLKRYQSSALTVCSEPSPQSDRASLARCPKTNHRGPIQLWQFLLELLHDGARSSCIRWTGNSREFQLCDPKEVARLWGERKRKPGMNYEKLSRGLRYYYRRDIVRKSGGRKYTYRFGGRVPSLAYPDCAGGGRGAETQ
Outline: as §1

[8] = target: T5, ELF3 (Homo sapiens, UniProt P78545 1-371); conditions: protein: recombinant; tags: N-terminal GST; dsDNA, one strand shown
T5 sequence: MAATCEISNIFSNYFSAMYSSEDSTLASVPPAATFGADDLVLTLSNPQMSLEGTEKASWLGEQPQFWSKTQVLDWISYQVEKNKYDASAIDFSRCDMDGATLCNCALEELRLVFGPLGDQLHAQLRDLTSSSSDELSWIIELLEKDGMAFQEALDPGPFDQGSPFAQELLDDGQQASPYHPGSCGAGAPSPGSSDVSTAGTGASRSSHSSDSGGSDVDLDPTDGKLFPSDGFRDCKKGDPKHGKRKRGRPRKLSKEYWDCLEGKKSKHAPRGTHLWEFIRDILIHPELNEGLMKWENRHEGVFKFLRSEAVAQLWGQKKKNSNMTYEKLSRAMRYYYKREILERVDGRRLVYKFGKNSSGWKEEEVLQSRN
Outline: as §1

[9] = target: ETV1 (Homo sapiens, UniProt P50549 1-477); conditions: protein: recombinant; tags: N-terminal GST; dsDNA, one strand shown
ETV1, sequence (P50549 whole entry): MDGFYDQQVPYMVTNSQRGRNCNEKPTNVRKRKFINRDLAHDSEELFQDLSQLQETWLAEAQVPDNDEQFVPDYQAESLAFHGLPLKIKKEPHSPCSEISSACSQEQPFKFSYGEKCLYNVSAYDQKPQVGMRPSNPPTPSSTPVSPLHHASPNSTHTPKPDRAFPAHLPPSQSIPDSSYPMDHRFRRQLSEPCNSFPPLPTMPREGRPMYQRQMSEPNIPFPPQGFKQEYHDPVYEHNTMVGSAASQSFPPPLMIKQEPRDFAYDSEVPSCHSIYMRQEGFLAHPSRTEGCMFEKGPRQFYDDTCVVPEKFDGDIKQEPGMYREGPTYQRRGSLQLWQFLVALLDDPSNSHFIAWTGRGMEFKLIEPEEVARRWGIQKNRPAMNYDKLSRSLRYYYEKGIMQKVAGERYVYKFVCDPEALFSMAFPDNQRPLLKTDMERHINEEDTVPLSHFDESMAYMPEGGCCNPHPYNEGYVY
Outline: as §1

[10] = target: T6, ERF (Homo sapiens, UniProt P50548 1-548); conditions: protein: recombinant; tags: N-terminal GST; dsDNA, one strand shown
T6 sequence: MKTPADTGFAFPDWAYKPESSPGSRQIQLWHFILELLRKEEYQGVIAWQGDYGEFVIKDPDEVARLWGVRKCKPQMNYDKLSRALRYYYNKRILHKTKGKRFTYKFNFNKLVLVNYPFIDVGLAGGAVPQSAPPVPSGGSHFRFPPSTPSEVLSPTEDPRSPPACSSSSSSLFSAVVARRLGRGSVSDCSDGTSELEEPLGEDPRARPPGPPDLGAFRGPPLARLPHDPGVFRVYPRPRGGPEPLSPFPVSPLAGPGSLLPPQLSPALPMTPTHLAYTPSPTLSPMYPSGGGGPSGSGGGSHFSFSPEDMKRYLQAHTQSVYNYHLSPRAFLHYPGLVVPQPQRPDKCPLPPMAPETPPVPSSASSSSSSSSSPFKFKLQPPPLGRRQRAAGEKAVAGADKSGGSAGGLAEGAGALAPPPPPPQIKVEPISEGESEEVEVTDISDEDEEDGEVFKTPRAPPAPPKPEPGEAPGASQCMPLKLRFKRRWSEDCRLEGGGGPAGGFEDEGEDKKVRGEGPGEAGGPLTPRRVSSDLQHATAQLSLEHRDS
Outline: as §1

[11] = target: T7, ETV3L (Homo sapiens, UniProt Q6ZN32 1-361); conditions: protein: recombinant; tags: N-terminal GST; dsDNA, one strand shown
T7 sequence: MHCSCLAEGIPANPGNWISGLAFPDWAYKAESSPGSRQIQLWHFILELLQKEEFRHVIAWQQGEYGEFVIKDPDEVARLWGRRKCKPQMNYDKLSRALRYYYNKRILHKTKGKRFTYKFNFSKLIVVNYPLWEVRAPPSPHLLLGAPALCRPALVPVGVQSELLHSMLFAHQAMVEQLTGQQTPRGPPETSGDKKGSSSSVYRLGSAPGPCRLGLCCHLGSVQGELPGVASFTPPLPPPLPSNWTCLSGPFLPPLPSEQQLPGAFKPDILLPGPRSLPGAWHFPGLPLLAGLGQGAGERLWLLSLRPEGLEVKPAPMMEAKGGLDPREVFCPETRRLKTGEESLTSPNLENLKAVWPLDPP
Outline: as §1

[12] = target: T8, ETS2 (Homo sapiens, UniProt P15036 1-469); conditions: protein: recombinant; tags: N-terminal GST; dsDNA, one strand shown
T8 sequence: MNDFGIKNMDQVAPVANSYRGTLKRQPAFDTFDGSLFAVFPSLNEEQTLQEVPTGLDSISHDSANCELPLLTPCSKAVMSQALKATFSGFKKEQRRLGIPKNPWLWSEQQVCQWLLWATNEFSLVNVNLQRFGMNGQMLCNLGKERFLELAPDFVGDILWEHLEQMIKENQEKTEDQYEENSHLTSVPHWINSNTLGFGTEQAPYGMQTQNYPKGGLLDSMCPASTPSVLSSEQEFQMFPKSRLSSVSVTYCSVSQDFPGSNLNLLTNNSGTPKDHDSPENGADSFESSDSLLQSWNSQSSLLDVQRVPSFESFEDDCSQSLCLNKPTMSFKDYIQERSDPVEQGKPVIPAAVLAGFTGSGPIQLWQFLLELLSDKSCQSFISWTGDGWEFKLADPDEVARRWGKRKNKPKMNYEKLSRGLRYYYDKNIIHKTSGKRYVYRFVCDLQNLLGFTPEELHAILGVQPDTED
Outline: as §1

[13] = target: T9, SPDEF (Homo sapiens, UniProt O95238 1-335); conditions: protein: recombinant; tags: N-terminal GST; dsDNA, one strand shown
T9 sequence: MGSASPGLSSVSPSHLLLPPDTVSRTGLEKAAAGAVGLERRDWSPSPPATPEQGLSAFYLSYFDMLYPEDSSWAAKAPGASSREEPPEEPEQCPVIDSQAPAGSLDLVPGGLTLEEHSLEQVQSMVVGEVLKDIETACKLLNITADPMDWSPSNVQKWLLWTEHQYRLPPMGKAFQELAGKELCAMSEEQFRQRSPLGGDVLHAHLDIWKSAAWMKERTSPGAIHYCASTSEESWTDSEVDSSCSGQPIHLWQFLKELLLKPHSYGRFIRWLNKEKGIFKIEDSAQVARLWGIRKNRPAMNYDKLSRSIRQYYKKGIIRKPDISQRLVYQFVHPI
Outline: as §1

[14] = target: T10, ETV7 (Homo sapiens, UniProt Q9Y603 1-341); conditions: protein: recombinant; tags: N-terminal GST; dsDNA, one strand shown
T10 sequence: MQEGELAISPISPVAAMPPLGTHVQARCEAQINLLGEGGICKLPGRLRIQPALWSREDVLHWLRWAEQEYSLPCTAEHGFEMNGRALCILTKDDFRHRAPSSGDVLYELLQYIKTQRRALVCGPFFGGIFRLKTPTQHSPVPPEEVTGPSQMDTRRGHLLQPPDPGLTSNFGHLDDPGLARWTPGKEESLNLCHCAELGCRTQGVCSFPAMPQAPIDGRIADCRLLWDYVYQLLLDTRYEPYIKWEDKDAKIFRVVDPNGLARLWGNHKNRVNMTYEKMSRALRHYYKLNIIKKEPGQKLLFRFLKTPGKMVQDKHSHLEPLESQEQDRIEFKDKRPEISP
Outline: as §1

[15] = target: T11, ELF5 (Homo sapiens, UniProt Q9UKW6-2 1-255); conditions: protein: recombinant; tags: N-terminal GST; dsDNA, one strand shown
T11 sequence: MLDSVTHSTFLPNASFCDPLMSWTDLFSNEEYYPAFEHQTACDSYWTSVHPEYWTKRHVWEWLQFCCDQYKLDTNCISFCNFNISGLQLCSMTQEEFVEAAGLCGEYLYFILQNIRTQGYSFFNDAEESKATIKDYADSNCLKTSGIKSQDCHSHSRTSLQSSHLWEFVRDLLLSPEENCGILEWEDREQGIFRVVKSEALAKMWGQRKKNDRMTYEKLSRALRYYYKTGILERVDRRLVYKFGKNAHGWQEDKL
Outline: as §1

[16] = target: T12, ETV3 (Homo sapiens, UniProt P41162-2 1-143); conditions: protein: recombinant; tags: N-terminal GST; dsDNA, one strand shown
T12 sequence: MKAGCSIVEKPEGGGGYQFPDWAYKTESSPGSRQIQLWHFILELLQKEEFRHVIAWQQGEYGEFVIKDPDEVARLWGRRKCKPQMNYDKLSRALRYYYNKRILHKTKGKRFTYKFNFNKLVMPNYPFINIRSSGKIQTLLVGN
Outline: as §1

[17] = target: ETV6 (Homo sapiens, UniProt P41212 1-452); conditions: protein: recombinant; tags: N-terminal GST; dsDNA, one strand shown
ETV6, sequence (P41212 whole entry): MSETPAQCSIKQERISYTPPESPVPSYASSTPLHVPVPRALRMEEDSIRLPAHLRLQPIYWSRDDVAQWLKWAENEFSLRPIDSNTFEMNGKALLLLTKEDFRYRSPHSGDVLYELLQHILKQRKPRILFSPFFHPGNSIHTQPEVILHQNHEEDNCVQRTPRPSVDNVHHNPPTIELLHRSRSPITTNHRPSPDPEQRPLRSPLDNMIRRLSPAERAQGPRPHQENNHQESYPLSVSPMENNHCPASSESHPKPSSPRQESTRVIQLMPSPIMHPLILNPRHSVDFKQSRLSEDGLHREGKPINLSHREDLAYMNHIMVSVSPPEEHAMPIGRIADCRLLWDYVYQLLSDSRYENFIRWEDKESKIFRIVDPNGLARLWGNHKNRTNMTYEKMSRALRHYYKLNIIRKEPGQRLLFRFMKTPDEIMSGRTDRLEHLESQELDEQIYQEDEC
Outline: as §1

Question: What does the source list for TCTGAC?
Answer: binding signal [1]: 1.15 fold enrichment (6-mer frequency, TF over GST control); binding signal [2]: 1.15 fold enrichment (6-mer frequency, TF over GST control); binding signal [3]: 1.07 fold enrichment (6-mer frequency, TF over GST control); binding signal [4]: 1.04 fold enrichment (6-mer frequency, TF over GST control); binding signal [5]: 1.35 fold enrichment (6-mer frequency, TF over GST control); binding signal [6]: 1.25 fold enrichment (6-mer frequency, TF over GST control); binding signal [7]: 1.16 fold enrichment (6-mer frequency, TF over GST control); binding signal [8]: 1.18 fold enrichment (6-mer frequency, TF over GST control); binding signal [9]: 1.3 fold enrichment (6-mer frequency, TF over GST control); binding signal [10]: 1.21 fold enrichment (6-mer frequency, TF over GST control); binding signal [11]: 1.04 fold enrichment (6-mer frequency, TF over GST control); binding signal [12]: 1.2 fold enrichment (6-mer frequency, TF over GST control); binding signal [13]: 1.14 fold enrichment (6-mer frequency, TF over GST control); binding signal [14]: 1.22 fold enrichment (6-mer frequency, TF over GST control); binding signal [15]: 1.2 fold enrichment (6-mer frequency, TF over GST control); binding signal [16]: 1.18 fold enrichment (6-mer frequency, TF over GST control); binding signal [17]: 1.27 fold enrichment (6-mer frequency, TF over GST control)
